# From PubChem BioAssay (NCI)
# The panel holds about 83,000 compounds, 20% with a hit somewhere; the sample as a whole holds those more often.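 Method: cells in 96-well plates; compound added at one concentration; 48 h incubation; percent growth measured; values under 10 scored active.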 A number with no mark means an inactive call. Active and inactive are the calls of the source.
# Key:
# Assay in all cases: NCI-60 one-dose screen, 48 h (100 = growth as untreated, 0 = no growth, -100 = all killed)
# Settings in all cases: 10 µM unless noted
# SK-MEL-2 melanoma = system: SK-MEL-2 melanoma
# EKVX NSCLC = system: EKVX NSCLC
# SN12C renal = system: SN12C renal
# UO-31 renal = system: UO-31 renal
# TK-10 renal = system: TK-10 renal
# ACHN renal = system: ACHN renal
# CAKI-1 renal = system: CAKI-1 renal
# A498 renal = system: A498 renal
# CCRF-CEM leukemia = system: CCRF-CEM leukemia
# MOLT-4 leukemia = system: MOLT-4 leukemia
# SR leukemia = system: SR leukemia
# RPMI-8226 leukemia = system: RPMI-8226 leukemia
# OVCAR-8 ovarian = system: OVCAR-8 ovarian
# OVCAR-5 ovarian = system: OVCAR-5 ovarian
# OVCAR-4 ovarian = system: OVCAR-4 ovarian
# SK-OV-3 ovarian = system: SK-OV-3 ovarian
# IGROV1 ovarian = system: IGROV1 ovarian
# OVCAR-3 ovarian = system: OVCAR-3 ovarian
# HS 578T breast = system: HS 578T breast
# NCI/ADR-RES ovarian = system: NCI/ADR-RES ovarian
Structure (SMILES),growth (SK-MEL-2 melanoma),growth (EKVX NSCLC),growth (SN12C renal),growth (UO-31 renal),growth (TK-10 renal),growth (ACHN renal),growth (CAKI-1 renal),growth (A498 renal),growth (CCRF-CEM leukemia),growth (MOLT-4 leukemia),growth (SR leukemia),growth (RPMI-8226 leukemia),growth (OVCAR-8 ovarian),growth (OVCAR-5 ovarian),growth (OVCAR-4 ovarian),growth (SK-OV-3 ovarian),growth (IGROV1 ovarian),growth (OVCAR-3 ovarian),growth (HS 578T breast),growth (NCI/ADR-RES ovarian)
COc1cc(/C=C2\CN(S(=O)(=O)c3ccccc3)C/C(=C\c3cc(CN4CCCCC4)c(O)c(OC)c3)C2=O)cc(CN2CCCCC2)c1O,104%,-36.4% (active),-42.4% (active),-96.6% (active),-38.8% (active),27.9%,-89.2% (active),95%,-2.62% (active),-20.6% (active),-18.6% (active),-34.9% (active),-25% (active),-66.6% (active),-69.8% (active),108%,-51.8% (active),-86.9% (active),0.476% (active),5.04% (active)
COc1ccc(N2CCN(C(=O)c3sc4nc(C)c(Br)c(C)c4c3N)CC2)cc1,85.1%,79.9%,95.9%,59.4%,115%,92.6%,82.6%,103%,97.8%,93%,97.4%,98.5%,97.6%,90.5%,90.6%,90.1%,91.2%,98.3%,92.8%,101%
Oc1ccc(/C=C/c2ccc(O)cc2)cc1,90.8%,76.5%,62.5%,21.5%,61.1%,11%,78.7%,77.5%,4.33% (active),74.9%,47.7%,12.8%,35.7%,135%,12%,99.7%,43.9%,47.7%,61.3%,20.3%
CC(=C(c1ccc(OCCN2CCCCC2)cc1)c1ccc(OCCN2CCCCC2)cc1)c1ccc(Cl)cc1,-82.9% (active),-86.4% (active),-91.1% (active),-96% (active),-88.5% (active),-99.1% (active),-98.4% (active),-85.9% (active),-71.5% (active),-71.2% (active),-60.3% (active),-61.7% (active),-77.4% (active),-92.5% (active),-88.8% (active),-91.1% (active),-83% (active),-91.4% (active),-72.4% (active),-90.8% (active)
NS(=O)(=O)c1ccc(C(=O)NN2C(=O)c3c(Br)c(Br)c(Br)c(Br)c3C2=O)cc1,99%,99.7%,97.6%,81.7%,112%,106%,88%,81.7%,101%,100%,94.5%,102%,106%,107%,104%,116%,104%,105%,94.6%,110%
Nc1[nH]c(=S)nc2oc(-c3ccccc3)c(-c3ccccc3)c12,101%,98%,97.5%,86.9%,114%,101%,109%,90.8%,119%,107%,93.8%,99.8%,101%,98.2%,97.2%,103%,100%,102%,91.1%,98.9%
C/C(=N\O)c1ccc(NC(=O)CSc2nnc(-c3cc(-c4ccc(S(C)(=O)=O)cc4)nc4ccccc34)n2-c2ccccc2)cc1,100%,84.7%,89.2%,65.2%,107%,90.8%,73.8%,53.1%,68.2%,57.9%,62.4%,48.2%,82.6%,97.3%,98.7%,115%,80.9%,102%,73.4%,96.8%
